Mtb hypoxia inh: reduces hypoxia-regulated biosensor signal in M. tuberculosis. M. tuberculosis hypoxia-regulated fluorescent reporter, fluorescence. AID 1159583. fluorescence inhibition, % (test concentration not listed). hit rate 0.1% among 300,000; in the data active = fluorescence inhibition mostly above about 23%, no sharp cut-off; inactive = mostly below about 17%
Mtb bLac sens: beta-lactam sensitization of Mtb H37Rv; AID 434955; M. tuberculosis H37Rv growth with meropenem, percent inhibition; inhibition, % at 25 µM; hit rate 0.27% among 330,000; call rule not given here;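 also: growth measured after seven days incubation then overnight dye step; 0% = bacteria only wells and 100% = bacteria with antibiotic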
GDH-TPI counter: GDH-TPI coupled enzyme inhibition counter-screen. inhibition, % at 4.8 µM. hit rate 1.2% among 360,000. GDH-TPI coupled enzyme counterscreen, NADH absorbance; in the data active = inhibition above about 30%;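 also: 0% = DMSO wells and 100% = wells lacking the enzyme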
VHR inh abs: blocks human VHR1 dual specificity phosphatase. P51452. recombinant VHR phosphatase, pNPP absorbance. inhibition, % at 13.3 µM. hit rate 0.52% among 290,000. AID 1654; in the data active = inhibition above about 50%
Target sequence (P51452 whole entry, looked up): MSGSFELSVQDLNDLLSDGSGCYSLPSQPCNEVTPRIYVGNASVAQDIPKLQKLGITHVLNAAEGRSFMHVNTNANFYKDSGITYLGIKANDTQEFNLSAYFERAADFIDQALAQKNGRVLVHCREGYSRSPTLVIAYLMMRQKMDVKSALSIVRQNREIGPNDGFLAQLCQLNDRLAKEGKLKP
FBA Mtb inh: inhibitors of M. tuberculosis fructose-bisphosphate aldolase; P9WQA3; hit rate 2.3% among 360,000; purified M. tuberculosis FBA, fluorescence read-out; AID 588726; inhibition, % at 1 µM; in the data active = inhibition above about 27%;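 also: 0% = vehicle and 100% = reference inhibitor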
Target sequence (P9WQA3 whole entry, looked up): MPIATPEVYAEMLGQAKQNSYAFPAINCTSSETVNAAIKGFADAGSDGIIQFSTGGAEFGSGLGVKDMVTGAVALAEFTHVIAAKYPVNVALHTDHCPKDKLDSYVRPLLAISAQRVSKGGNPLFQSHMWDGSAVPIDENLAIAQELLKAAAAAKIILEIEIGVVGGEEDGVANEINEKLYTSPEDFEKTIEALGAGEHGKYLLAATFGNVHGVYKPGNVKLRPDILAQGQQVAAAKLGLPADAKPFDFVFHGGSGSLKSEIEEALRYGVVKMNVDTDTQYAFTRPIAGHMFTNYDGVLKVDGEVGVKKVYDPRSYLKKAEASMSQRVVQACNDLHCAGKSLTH
* = called active by the depositor; ? = inconclusive; nt = not tested or not shown; + = active, no number. Hits are enriched below; roughly 3.6% of the tested compounds scored in any of these assays.

SMILES | Mtb hypoxia inh | Mtb bLac sens | GDH-TPI counter | VHR inh abs | FBA Mtb inh
CCN(CC)Cc1c(O)ccc2c(=O)c(Oc3ccccc3OC)c(C)oc12 | 4.8 | -4.1 | 21.7 | 16.2 | +
COC(=O)[C@@]1(Cc2ccc(OC)cc2)C2c3cc(C(=O)N(C)C)n(CCSCCO)c3CC2CN1C(=O)c1ccccc1 (stereo partly specified) | 19.2 | nt | nt | nt | nt
O=c1c2c(nc3c(-c4cccc(Br)c4)c[nH]n13)CCCC2 | -4.4 | 86.7 | 12.4 | -3.7 | -2.9
C=CCNC(=S)NNC(=O)c1ccc(Br)cc1 | nt | 1.3 | 5.0 | 22.7 | -3.3
C=CCn1c(NC(=O)c2ccc(Br)o2)c(C(=O)OCC)sc1=S | 3.7 | 3.9 | 20.4 | 31.6 | 7.0
O=C(CCS(=O)(=O)c1ccc(Br)cc1)N1CCN(c2ccc(F)cc2)CC1 | -10.8 | 0.7 | -1.6 | 50.4* | 0.6
CCCCCCn1c(N)c(C(=O)NCCN2CCOCC2)c2nc3ccccc3nc21 | nt | 87.1 | -0.9 | 17.0 | 49.8*
COCCN1C=C(C(=O)OC)C(c2cc(Br)c(OC)c(OC)c2)C(C(=O)OC)=C1 | -1.6 | -1.8 | 3.5 | -0.8 | +
CC(=NNc1nc2ccccc2[nH]1)c1ccc2c(c1)OCCO2 | -14.8 | nt | nt | nt | nt
COc1ccc(C(CC2(O)C(=O)Nc3ccccc32)=NO)cc1 (stereo unspecified) | 5.7 | nt | nt | nt | nt
CC(=O)Nc1ccccc1NS(=O)(=O)c1ccccc1[N+](=O)[O-] | 2.2 | -11.1 | 1.6 | 11.1 | 2.2
CC1CN(C(C)CO)C(=O)c2cc(NC(=O)Nc3ccccc3)ccc2OC1CN(C)S(C)(=O)=O (stereo unspecified) | 9.7 | nt | nt | nt | nt
O=C(N/N=C/c1c(O)n(Cc2ccc(F)cc2)c(=O)[nH]c1=O)c1ccccc1O | 4.8 | 4.5 | 50.6* | 4.6 | 11.9
COc1cc(/C=C/CN2CCC(CO)(CC3CCCCO3)CC2)ccc1O (stereo unspecified) | -12.4 | 6.0 | -6.3 | 51.4* | 6.4
CC(=O)Nc1ccc(NC(=NS(=O)(=O)c2ccccc2)c2ccccc2)cc1 | 10.8 | nt | nt | nt | nt
COc1ccccc1-c1cccc2nccn12 | nt | nt | 5.8 | nt | 128.1*
O=C(COc1cccc2cccnc12)NN=C1SCC(=O)N1Cc1ccco1 | 11.0 | nt | nt | nt | nt
O=C(COC(=O)c1ccc(O)cc1)Nc1ccc(Cl)cc1C(=O)c1ccccc1 | 4.9 | 1.7 | 0.0 | -3.4 | -2.8
Cc1nn(Cc2ccc(F)cc2)c(Cl)c1C=NNC(=O)c1ccccc1 | -10.6 | nt | nt | nt | nt
C/C(=N\NC(=O)c1cc(-c2cccnc2)nc2ccccc12)c1ccc(O)cc1O | nt | 15.0 | 34.9* | 13.7 | -0.7
CCN(Cc1ccc(OC)c(COC)c1)CC1CCCN(CCc2cccc(OC)c2)C1 (stereo unspecified) | 9.1 | 4.7 | 5.6 | 53.6* | 0.6
S=C1NCC(CC2CCCCC2)N1CCCCC1CCCCC1 (stereo unspecified) | 0.2 | nt | nt | nt | nt
CC(=O)c1ccc(NC(=O)c2ccc([N+](=O)[O-])o2)cc1 | 72.5* | 100.1 | 27.9 | 38.8 | -1.2
Cc1c(C)c2c(OCC(=O)NCC(O)c3ccccc3)cc3c(c2oc1=O)CCC(C)(C)O3 (stereo unspecified) | nt | 2.3 | 14.7 | 8.8 | 19.2
NS(=O)(=O)c1ccc(NC=C2C(=O)OC3(CCCCC3)OC2=O)cc1 | 0.3 | 7.4 | 31.8* | -3.8 | -1.3
SMILES | Mtb hypoxia inh | Mtb bLac sens | GDH-TPI counter | VHR inh abs | FBA Mtb inh
Cc1cc(=O)[nH]c(NN=Cc2cc(C)n(CC(F)(F)F)c2C)n1 | 6.2 | nt | nt | nt | nt
Cc1cccc(S(=O)(=O)C(C#N)c2nc3ccccc3nc2N2CCCC2)c1 (stereo unspecified) | 24.1 | -5.1 | 6.7 | 0.0 | 74.4*
Cc1c(CC(=O)NCC(=O)NCC(=O)O)c(=O)oc2c(C)c3oc4c(c3cc12)CCCC4 | 0.2 | 0.4 | 8.2 | 20.1 | 10.3
CC(=O)NS(=O)(=O)c1ccc(Nc2ccc([N+](=O)[O-])c3nonc23)cc1 | 38.3* | 2.9 | 18.0 | 3.7 | -27.5
O=C(N/N=C/C(Br)=C\c1ccccc1)c1cccs1 | nt | 59.5 | 30.6* | 5.4 | -0.1
O=C(COc1ccc(Br)cc1)NN=C1SCC(=O)N1Cc1ccco1 | -3.2 | nt | nt | nt | nt
CCOC(=O)Cc1csc(NC(=O)/C=C/c2ccc(Br)o2)n1 | 2.8 | -1.3 | 75.3* | 8.7 | -2.6
CCN(CC)c1ccc2cc(NC(=O)CCC(=O)O)c(=O)oc2c1 | 8.4 | -3.5 | 10.0 | 6.1 | 31.4*
CC(=NNC(=O)Cn1ccc(C(F)(F)F)n1)c1ccc2c(c1)OCO2 | 6.7 | nt | nt | nt | nt
COC(=O)C1=C(c2ccc(OC(F)(F)F)cc2)CC2CCC1N2C(=O)NC1Cc2ccccc2C1 (stereo unspecified) | 4.5 | nt | nt | nt | nt
O=c1[nH]c(-[n+]2ccc3ccccc3c2)c(/C=N/N=C(\[O-])c2ccccc2)s1 | nt | 11.4 | 30.8* | 6.8 | 2.6
O=C(O)CCC(=O)N1CCN(c2ccc(C(=O)c3ccc(F)cc3)cc2)CC1 | nt | -0.2 | 38.3* | 9.9 | -1.0
Cc1cc(C(=O)NCCN2CCOCC2)c2ccccc2n1 | nt | -7.7 | 14.6 | nt | 3.8
O=c1oc2cc(OCc3ccc([N+](=O)[O-])cc3)ccc2c2c1CCCC2 | 8.0 | 10.7 | -2.5 | 27.1 | 0.5
O=C(O)c1ccc(NN=Cc2cn(-c3ccccc3)nc2-c2cccs2)cc1 | 2.4 | nt | nt | nt | nt
CCn1c(=O)c2cc(C(=O)N(C)c3cc(C)ccc3OC)sc2c2ccccc21 | 11.9 | -10.4 | 32.5* | 20.5 | 6.6
O=C(O)c1cccc(CN2C(=O)S/C(=C/c3cccc([N+](=O)[O-])c3)C2=O)c1 | 10.7 | -7.5 | 44.3* | 16.5 | 0.8
COc1cc(/C=C(/C#N)c2ccc(F)cc2)ccc1OCc1ccc(C(=O)O)o1 | -4.9 | 77.5 | 45.5* | 1.4 | 1.3
CN(C)C=NNC(=O)C1Cc2c(ccc3ccccc23)O1 (stereo unspecified) | 8.5 | nt | nt | nt | nt
O=C(Nc1ccccc1)Nc1cccc(-c2cn3cccnc3n2)c1 | 4.9 | -11.4 | 10.0 | 13.9 | 3.6
CC(C)(C)N1C(=O)C2C(c3ccc(Br)cc3)N3C(=O)N(c4cccc(Cl)c4)C(=O)[C@@]3(C)C2C1=O (stereo partly specified) | -2.8 | nt | nt | nt | nt
CCOC(=O)CCc1c(C)c2ccc(OCc3nn[nH]n3)cc2oc1=O | 1.9 | 1.6 | -1.5 | 21.7 | +
COc1ccc(/C=C2\SC(=O)N(CC(=O)N(C)C3CCS(=O)(=O)C3)C2=O)cc1 (stereo unspecified) | 1.0 | 9.5 | 33.9* | 6.8 | 3.8
O=C(CC(=O)NC1CCCCC1)NN=Cc1ccc(Cl)cc1 | 5.5 | nt | nt | nt | nt
Cc1cc(=O)[nH]c(N/N=C/C=C/c2ccccc2)n1 | nt | 1.5 | 37.5* | 1.2 | -2.0
SMILES | Mtb hypoxia inh | Mtb bLac sens | GDH-TPI counter | VHR inh abs | FBA Mtb inh
CC(=O)c1c(COC(=O)c2cccc(C)c2)nc2ccccc2[n+]1[O-] | 4.8 | -0.4 | 30.6* | -17.0 | 2.0
O=C(O)c1ccc(/C=N/NC(=O)c2ccc(NS(=O)(=O)c3cccs3)cc2)cc1 | nt | 2.8 | 73.9* | 9.5 | 2.3
Nc1cc(Cl)c2nonc2c1[N+](=O)[O-] | 40.1* | 100.6 | -2.3 | 9.0 | -5.4
CCOC(=O)c1sc(=S)n(C)c1NC(=O)c1ccc(C(C)(C)C)cc1 | 12.6 | 92.3 | 40.7* | -3.2 | -0.2
COc1cccc(C2=N/C(=C\N(C)C)C(=O)O2)c1 | nt | 7.5 | 37.3* | 8.1 | 0.0
O=c1oc(-c2ccc(O)c(O)c2)cc2cc(O)cc(O)c12 | nt | -0.9 | 32.4* | nt | 10.8

Source: PubChem BioAssay
